# Experimental data: the supplement of paper PMC12282887
# ± gives the standard deviation of the averaged measurements.
# What was measured:
# Test in all cases: promoter activity interaction Z-score (Lux/OD deviation from empty-vector control); higher = stronger promoter induction by the compound
# [1] = test system: E. coli BW25113 acrABp lux reporter
# Summary of the method: (§1)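 E. coli BW25113 (wild type or marA, soxS or rob deletion) carrying low-copy luxCDABE promoter reporters grew in 40 µl LB Lennox in 384-well plates at 37°C. Each compound was tested at four 1:2 dilutions in biological duplicates. OD600 and luminescence were read every 30 min for 12 h. Areas were taken over 0–8 h (wild type) or 1–9 h (mutants), and wells below 10% of median growth area were removed. The score is the Z-transformed residual of growth-normalised luminescence fitted against the empty-vector control.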
# [2] = test system: E. coli BW25113 micFp lux reporter
# Summary of the method: as §1
# [3] = test system: E. coli BW25113 ompFp lux reporter
# Summary of the method: as §1
# [4] = test system: E. coli BW25113 robp lux reporter
# Summary of the method: as §1
# [5] = test system: E. coli BW25113 soxSp lux reporter
# Summary of the method: as §1
# [6] = test system: E. coli BW25113 tolCp lux reporter
# Summary of the method: as §1
# [7] = 1 µg/ml, genetic background: wild type
# [8] = 1 µg/ml, genetic background: ΔmarA
# [9] = 1 µg/ml, genetic background: Δrob
# [10] = 1 µg/ml, genetic background: ΔsoxS
# [11] = 1.9 µg/ml, genetic background: wild type
# [12] = 1.9 µg/ml, genetic background: ΔmarA
# [13] = 1.9 µg/ml, genetic background: Δrob
# [14] = 1.9 µg/ml, genetic background: ΔsoxS
# [15] = 3.8 µg/ml, genetic background: wild type
# [16] = 3.8 µg/ml, genetic background: ΔmarA
# [17] = 3.8 µg/ml, genetic background: Δrob
# [18] = 3.8 µg/ml, genetic background: ΔsoxS
# [19] = 7.7 µg/ml, genetic background: wild type
# [20] = 7.7 µg/ml, genetic background: ΔmarA
# [21] = 7.7 µg/ml, genetic background: Δrob
# [22] = 7.7 µg/ml, genetic background: ΔsoxS
structure (smiles),measurement,setting,value
NC1CONC1=O (stereo unspecified) [Cycloserine D],promoter activity interaction Z-score,[1]; [7],0.0277 ± 0.22
same,promoter activity interaction Z-score,[1]; [8],0.657 ± 0.33
same,promoter activity interaction Z-score,[1]; [9],-0.0729 ± 0.055
same,promoter activity interaction Z-score,[1]; [10],0.00357 ± 0.22
same,promoter activity interaction Z-score,[1]; [11],-0.389 ± 0.056
same,promoter activity interaction Z-score,[1]; [12],0.57 ± 0.12
same,promoter activity interaction Z-score,[1]; [13],0.0199 ± 0.26
same,promoter activity interaction Z-score,[1]; [14],-0.339 ± 0.62
same,promoter activity interaction Z-score,[1]; [15],-0.136 ± 0.039
same,promoter activity interaction Z-score,[1]; [16],-0.29 ± 0.2
same,promoter activity interaction Z-score,[1]; [17],0.00284 ± 0.03
same,promoter activity interaction Z-score,[1]; [18],-0.0366 ± 0.12
same,promoter activity interaction Z-score,[1]; [19],-0.588 ± 0.2
same,promoter activity interaction Z-score,[1]; [20],-0.128 ± 0.24
same,promoter activity interaction Z-score,[1]; [21],-0.0882 ± 0.11
same,promoter activity interaction Z-score,[1]; [22],-0.319 ± 0.24
same,promoter activity interaction Z-score,[2]; [7],0.0376 ± 0.12
same,promoter activity interaction Z-score,[2]; [8],-0.00943 ± 0.084
same,promoter activity interaction Z-score,[2]; [9],-0.118 ± 0.074
same,promoter activity interaction Z-score,[2]; [10],-0.0115 ± 0.022
same,promoter activity interaction Z-score,[2]; [11],-0.417 ± 0.2
same,promoter activity interaction Z-score,[2]; [12],-0.00494 ± 0.0052
same,promoter activity interaction Z-score,[2]; [13],-0.0732 ± 0.01
same,promoter activity interaction Z-score,[2]; [14],-0.388 ± 0.035
same,promoter activity interaction Z-score,[2]; [15],-0.305 ± 0.5
same,promoter activity interaction Z-score,[2]; [16],-0.0376 ± 0.047
same,promoter activity interaction Z-score,[2]; [17],-0.0224 ± 0.047
same,promoter activity interaction Z-score,[2]; [18],-0.251 ± 0.019
same,promoter activity interaction Z-score,[2]; [19],-0.38 ± 0.0041
same,promoter activity interaction Z-score,[2]; [20],0.0683 ± 0.028
same,promoter activity interaction Z-score,[2]; [21],0.105 ± 0.092
same,promoter activity interaction Z-score,[2]; [22],-0.294 ± 0.16
same,promoter activity interaction Z-score,[3]; [7],0.314 ± 0.21
same,promoter activity interaction Z-score,[3]; [8],0.134 ± 0.086
same,promoter activity interaction Z-score,[3]; [9],-0.394 ± 0.46
same,promoter activity interaction Z-score,[3]; [10],0.0539 ± 0.036
same,promoter activity interaction Z-score,[3]; [11],-0.14 ± 0.24
same,promoter activity interaction Z-score,[3]; [12],0.387 ± 0.13
same,promoter activity interaction Z-score,[3]; [13],-0.422 ± 0.075
same,promoter activity interaction Z-score,[3]; [14],-0.381 ± 0.19
same,promoter activity interaction Z-score,[3]; [15],-0.202 ± 0.043
same,promoter activity interaction Z-score,[3]; [16],0.194 ± 0.031
same,promoter activity interaction Z-score,[3]; [17],0.0558 ± 0.16
same,promoter activity interaction Z-score,[3]; [18],0.0329 ± 0.09
same,promoter activity interaction Z-score,[3]; [19],-0.567 ± 0.3
same,promoter activity interaction Z-score,[3]; [20],0.0892 ± 0.075
same,promoter activity interaction Z-score,[3]; [21],0.153 ± 0.069
same,promoter activity interaction Z-score,[3]; [22],-0.485 ± 0.02
same,promoter activity interaction Z-score,[4]; [7],0.73 ± 0.71
same,promoter activity interaction Z-score,[4]; [8],0.0767 ± 0.37
same,promoter activity interaction Z-score,[4]; [9],0.466 ± 0.27
same,promoter activity interaction Z-score,[4]; [10],0.49 ± 0.31
same,promoter activity interaction Z-score,[4]; [11],-0.277 ± 0.26
same,promoter activity interaction Z-score,[4]; [12],0.295 ± 0.52
same,promoter activity interaction Z-score,[4]; [13],0.186 ± 0.67
same,promoter activity interaction Z-score,[4]; [14],0.471 ± 0.99
same,promoter activity interaction Z-score,[4]; [15],-0.466 ± 0.068
same,promoter activity interaction Z-score,[4]; [16],0.31 ± 0.081
same,promoter activity interaction Z-score,[4]; [17],0.0139 ± 0.21
same,promoter activity interaction Z-score,[4]; [18],-0.224 ± 0.093
same,promoter activity interaction Z-score,[4]; [19],-1.02 ± 0.081
same,promoter activity interaction Z-score,[4]; [20],-0.102 ± 0.31
same,promoter activity interaction Z-score,[4]; [21],-0.282 ± 0.25
same,promoter activity interaction Z-score,[4]; [22],-0.361 ± 0.67
same,promoter activity interaction Z-score,[5]; [7],0.217 ± 0.043
same,promoter activity interaction Z-score,[5]; [8],0.0924 ± 0.0091
same,promoter activity interaction Z-score,[5]; [9],0.0464 ± 0.16
same,promoter activity interaction Z-score,[5]; [10],0.093 ± 0.016
same,promoter activity interaction Z-score,[5]; [11],-0.193 ± 0.011
same,promoter activity interaction Z-score,[5]; [12],0.076 ± 0.02
same,promoter activity interaction Z-score,[5]; [13],-0.205 ± 0.024
same,promoter activity interaction Z-score,[5]; [14],0.164 ± 0.2
same,promoter activity interaction Z-score,[5]; [15],-0.0918 ± 0.052
same,promoter activity interaction Z-score,[5]; [16],-0.113 ± 0.019
same,promoter activity interaction Z-score,[5]; [17],0.0335 ± 0.083
same,promoter activity interaction Z-score,[5]; [18],-0.0149 ± 0.074
same,promoter activity interaction Z-score,[5]; [19],-0.198 ± 0.27
same,promoter activity interaction Z-score,[5]; [20],-0.171 ± 0.14
same,promoter activity interaction Z-score,[5]; [21],-0.117 ± 0.11
same,promoter activity interaction Z-score,[5]; [22],-0.174 ± 0.047
same,promoter activity interaction Z-score,[6]; [7],0.33 ± 0.084
same,promoter activity interaction Z-score,[6]; [8],1.18 ± 0.26
same,promoter activity interaction Z-score,[6]; [9],-0.401 ± 0.15
same,promoter activity interaction Z-score,[6]; [10],-0.259 ± 0.83
same,promoter activity interaction Z-score,[6]; [11],-0.543 ± 0.64
same,promoter activity interaction Z-score,[6]; [12],-0.33 ± 0.62
same,promoter activity interaction Z-score,[6]; [13],-0.224 ± 0.69
same,promoter activity interaction Z-score,[6]; [14],0.645 ± 0.11
same,promoter activity interaction Z-score,[6]; [15],0.289 ± 0.26
same,promoter activity interaction Z-score,[6]; [16],0.197 ± 0.06
same,promoter activity interaction Z-score,[6]; [17],0.242 ± 0.12
same,promoter activity interaction Z-score,[6]; [18],-0.045 ± 0.33
same,promoter activity interaction Z-score,[6]; [19],-1.06 ± 0.73
same,promoter activity interaction Z-score,[6]; [20],-0.822 ± 0.7
same,promoter activity interaction Z-score,[6]; [21],-0.397 ± 0.29
same,promoter activity interaction Z-score,[6]; [22],-0.568 ± 0.58
